Source: PubChem
Granule exo inh = LAMP-1 surface exposure blockers, TALL-104 cells – cell-based, flow cytometry, MLPCN library, primary screen. TALL-104 LAMP-1 surface exposure; cells stimulated with thapsigargin and PMA. inhibition, % at 10 µM. 360,000 compounds, 0.66% hits. AID 651702, 2012;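 active means inhibition above about 55%, limit read from the data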
NTR1 ag = agonists of human NTR1, primary screen, imaging, U2OS cells, beta-arrestin-GFP, high content; 330,000 compounds, 0.17% hits; activation, % at 20 µM; AID 493036, 2011; NTR1-U2OS beta-arrestin-GFP spot imaging, agonist mode;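 active means activation at or above 40% of the spot to cytoplasm intensity ratio, with at least 20 cells analyzed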;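 further: 0% = DMSO without peptide and 100% = 100 nM NTR1 peptide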
HTR2A ag = mouse Htr2a agonists via beta-arrestin recruitment, primary screen, cell-based, luminescence; activation, % at 7.6 µM; 360,000 compounds, 0.66% hits; CHO-K1 mHTR2A beta-arrestin complementation; percent of 30 µM serotonin response;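 active means activation above a run cutoff, the mean activation of all tested compounds plus 3 SD, cut at about 14% in these data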;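 further: 0% = plate median of compound wells and 100% = 30 µM serotonin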
Beta2AR agonist = beta2AR agonists driving receptor internalization, primary screen, cell-based, FAP fluorogen, flow cytometry. Am2.2-beta2AR cells. response, % (no concentration beside the values). 340,000 compounds, 0.43% hits;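 active means response above a set limit, near 3 SD of response in nonfluorescent compounds, cut at about 42% in these data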
ABHD5 PLIN5 PPI = ABHD5-PLIN5 interaction inhibitors, primary screen, cell lysate, split luciferase complementation, luminescence; Split G. princeps luciferase complementation, 4 h; inhibition, % at 4 µM; 360,000 compounds, 0.78% hits; AID 602281, 2012;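 active means inhibition above the mean inhibition across every tested compound plus 3 SD, cut at about 22% in these data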;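 further: 0% = DMSO only wells and the 100% control is not disclosed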
Target sequence (Q00G26 whole entry, looked up): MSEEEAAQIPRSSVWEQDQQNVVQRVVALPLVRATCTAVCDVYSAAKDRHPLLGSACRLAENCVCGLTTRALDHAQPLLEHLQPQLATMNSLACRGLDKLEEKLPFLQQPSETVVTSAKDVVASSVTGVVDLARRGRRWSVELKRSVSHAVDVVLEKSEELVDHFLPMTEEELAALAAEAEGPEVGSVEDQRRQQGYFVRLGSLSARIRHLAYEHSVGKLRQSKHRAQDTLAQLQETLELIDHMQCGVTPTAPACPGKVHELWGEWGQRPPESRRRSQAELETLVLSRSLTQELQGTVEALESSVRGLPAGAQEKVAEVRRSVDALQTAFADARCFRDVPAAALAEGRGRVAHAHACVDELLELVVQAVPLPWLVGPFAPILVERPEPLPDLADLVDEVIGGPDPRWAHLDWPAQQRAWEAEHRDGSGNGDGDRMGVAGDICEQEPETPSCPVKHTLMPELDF
Target sequence (Q8WTS1 whole entry, looked up): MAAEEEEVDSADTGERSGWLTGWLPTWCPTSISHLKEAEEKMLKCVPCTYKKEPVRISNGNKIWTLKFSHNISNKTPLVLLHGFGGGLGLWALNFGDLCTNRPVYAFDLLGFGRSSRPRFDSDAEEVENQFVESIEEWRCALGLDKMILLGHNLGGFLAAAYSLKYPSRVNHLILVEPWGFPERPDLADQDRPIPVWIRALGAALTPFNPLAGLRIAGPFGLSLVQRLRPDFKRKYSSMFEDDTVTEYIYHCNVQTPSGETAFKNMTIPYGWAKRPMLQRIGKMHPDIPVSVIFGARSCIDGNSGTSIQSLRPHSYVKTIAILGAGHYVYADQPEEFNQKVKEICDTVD
NTR1 ag conf = NTR1 agonists, single-dose retest, confirmation, imaging, U2OS cells, beta-arrestin-GFP, single concentration | AID 504550, 2011 | NTR1-U2OS beta-arrestin-GFP translocation imaging | shares compounds with NTR1 ag | 480 compounds, 38% hits | activation, % at 20 µM;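 active means mean activation at 20 µM of at least 40%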;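 further: 0% = DMSO without peptide and 100% = 100 nM NTR1 peptide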
* = called active by the depositor; / = no result given. Only some compounds are listed: those with a hit (about 2.3% of all), similar ones and a draw of the others.

SMILES	Granule exo inh	NTR1 ag	HTR2A ag	Beta2AR agonist	ABHD5 PLIN5 PPI	NTR1 ag conf
Cc1ccc(NC(=O)c2ccc(C(C)(C)C)cc2)cc1[N+](=O)[O-]	-1.8	13.4	-3.8	-1.1	-10.4	/
CCCCS(=O)(=O)N1CCCC(C(=O)Oc2ccccc2OC)C1 (stereo not drawn)	-15.1	-0.8	-0.6	5.4	-0.9	/
CC(Nc1nc(-c2ccccc2)nc2ccccc12)c1ccccc1 (stereo not drawn)	1.9	17.1	-7.4	-4.8	-6.4	/
Cc1ccc(N2C(=O)CCC2=O)c(C)c1	-0.8	-0.8	-0.2	-0.6	-3.0	/
COCCCn1c(SCc2cccc(C(F)(F)F)c2)nc2cc(OC)c(OC)cc2c1=N	-2.0	59.8*	-4.3	0.4	-4.8	10.1
Cc1c(/C=N/NC(=O)c2ccccc2O)c2ccccn2c1C(=O)c1ccc(F)cc1	78.0*	114.3*	-0.7	27.2	10.4	17.3
CCn1c(SCc2ccc(Cl)cc2Cl)nc2nc3c(cc2c1=O)CCCC3	-2.7	43.9*	-2.4	-6.0	2.2	30.8
Cc1ccc(O)c(-c2cc(-c3cccc(Br)c3)n[nH]2)c1	1.8	54.5*	-3.0	1.3	-17.4	21.5
COc1ccccc1NC(=S)N1CC(C)OC(C)C1 (stereo not drawn)	19.6	1.1	1.6	6.1	7.1	/
CC(C)C[C@H](NC(=O)c1[nH]cnc1C(=O)N[C@@H](C)c1ccccc1)C(=O)OCc1ccccc1	-2.4	41.5*	6.0	11.3	-11.2	62.6*
O=C(Nc1ccc([N+](=O)[O-])cc1)Nc1ccc(N2CCOCC2)c2nonc12	76.6*	41.5*	-2.3	25.1	-4.0	64.6*
Oc1ccccc1-n1c(-c2ccccc2)ccc1-c1ccccc1	5.9	50.9*	0.6	0.9	-14.7	6.2
Cc1cc(C)n(-c2nc(Nc3ccccc3C)nc(-n3nc(C)cc3C)n2)n1	/	48.1*	/	/	/	70.7*
CCOc1cccc(-c2nn(-c3ccccc3)cc2/C=C(/C#N)C(=O)NCCCn2ccnc2)c1	68.1*	44.5*	-5.5	1.5	12.5	27.2
O=C(NCCCN1CCN(Cc2ccccc2Cl)CC1)Nc1ccccc1	0.5	0.2	-6.1	-7.9	-2.3	/
Fc1cnc(N/N=C/c2ccc(-c3ccc(Br)cc3)o2)nc1N1CCOCC1	-4.5	40.9*	-1.2	-0.3	6.1	24.3
CCOC(=O)c1sc2nc(C)nc(N3CCN(c4ncccn4)CC3)c2c1C	-7.4	4.6	0.6	-8.3	-0.1	/
O=C(NC(=S)Nc1nc2c(s1)CSc1ccccc1-2)c1ccccc1	3.5	61.5*	3.8	1.1	7.1	1.4
NC(=O)C1CCN(C(=O)c2cc3ccccn3n2)CC1	0.5	2.4	-1.3	-8.6	4.0	/
COc1ccc(Cn2c(SCc3ccc(C)cc3)nc3cc(OC)c(OC)cc3c2=N)cc1Cl	27.4	54.2*	3.5	/	3.5	63.7*
Cc1cc(OCc2nnc(SC(C)C(=O)O)n2Cc2ccccc2)ccc1Cl (stereo not drawn)	0.4	-0.9	2.9	2.2	-8.0	/
COC(=O)CSc1nc(N)c2c3c(sc2n1)C(c1ccccc1)SC(c1ccccc1)C3 (stereo not drawn)	32.6	49.9*	2.9	-18.7	3.0	32.2
CCN(Cc1ccncc1)C(=O)c1cccc(S(=O)(=O)N2CCCCC2)c1	-3.1	-0.7	1.3	-8.3	8.1	/
Cc1cc(C)n(-c2nc(Nc3ccccc3C(F)(F)F)nc(-n3nc(C)cc3C)n2)n1	7.5	57.0*	-1.0	27.1	4.4	43.3*
CCCCCCSc1cccc(-c2nc3ccc(Cl)cn3c2NCCCC)c1	-0.1	/	-3.5	3.9	-9.2	/
SMILES	Granule exo inh	NTR1 ag	HTR2A ag	Beta2AR agonist	ABHD5 PLIN5 PPI	NTR1 ag conf
CC(C)(C)OC(=O)NCc1ccc(CNC(=O)c2[nH]cnc2C(=O)NCC(=O)OCc2ccccc2)cc1	-0.5	55.5*	3.4	15.0	-0.2	30.6
C/C(=N\Nc1cc(C)nc(-c2ccccc2O)n1)c1ccccc1	-1.0	10.9	-4.4	5.4	-8.1	/
COc1cc2c3nnc(-c4ccc(F)cc4)c-3cn(Cc3ccc(C)cc3)c2cc1OC	20.8	111.8*	-6.8	-309.5	-0.4	95.6*
CCCn1ncc2c(Nc3ccc(C)c(C)c3)ncnc21	7.4	0.2	-5.0	5.1	2.6	/
CCOC(=O)C1(C)CCCN(C(=O)c2ccc(F)cc2Cl)C1 (stereo not drawn)	1.2	/	-4.2	/	-5.5	/
COc1ccc(Cn2c(-c3ccc(C)cc3)nc3c(c(=O)c4ccccc4n3C)c2=O)cc1	0.8	40.8*	0.6	-1.3	5.0	22.8
OC(CNCCc1ccc(C(F)(F)F)cc1)COc1ccc2ccccc2c1 (stereo not drawn)	24.8	50.7*	0.5	10.8	-11.6	7.2
O=C(CC(c1ccccc1)c1cc(Br)ccc1O)NCCN1CCOCC1 (stereo not drawn)	2.1	43.4*	1.5	-0.9	1.3	0.7
O=C(O)c1ccc(/C=C2\SC(=S)N(Nc3ccccc3)C2=O)cc1	1.3	5.5	2.2	15.7	-1.6	/
C[C@H](NC(=O)c1nc[nH]c1C(=O)N[C@@H](Cc1ccccc1)C(=O)OC(C)(C)C)C(=O)OCc1ccccc1	-3.5	41.1*	5.0	-0.4	-0.8	13.5
COc1cc(C(CCN2CCCC2)c2c(OC)cc(OC)c3c(-c4ccccc4)cc(=O)oc23)cc(OC)c1OC (stereo not drawn)	-5.9	41.4*	-1.4	-4.6	3.9	15.9
COc1ccccc1-c1cn[nH]c1-c1ccc(OCc2ccccc2)cc1O	-1.4	56.8*	-1.7	4.7	-7.4	0.9
Cc1ccc(-c2ccc(/C=C3\C(=O)ON=C3c3ccccc3)o2)c([N+](=O)[O-])c1	105.6*	99.6*	4.5	17.6	11.7	85.1*
CCc1ccccc1N(C(=O)c1snc(C(N)=O)c1N)C(C(=O)NCC1CCCO1)c1ccc(C)o1 (stereo not drawn)	5.9	-3.5	-1.8	9.9	6.2	/
COCCN1C(=O)C(=O)/C(=C(/O)c2ccc(S(=O)(=O)N3CCCCC3)cc2)C1c1ccc(OC)cc1 (stereo not drawn)	-1.0	-0.6	5.8	2.0	-7.3	/
COc1ccccc1N1CCN(Cc2ccc(OC)c(OC)c2OC)CC1	-3.7	1.5	-5.4	0.4	-0.5	/
Cc1ccc([C@H]2C[C@H](n3cc(-c4ccc(F)cc4)nn3)[C@@H](O)CN2CC2CCCCC2)cc1	-3.8	/	0.4	/	-5.8	/
C[C@H](NC(=O)c1nc[nH]c1C(=O)N[C@@H](Cc1ccccc1)C(=O)OCc1ccccc1)C(=O)OCc1ccccc1	0.6	20.4	-1.9	-2.2	-4.4	/
CN1CCN(c2ccc(CNC(=O)C3(C)Cc4c(-c5ccccc5)ccnc4O3)cc2)CC1 (stereo not drawn)	-1.9	/	-0.6	/	5.2	/
